In all, about 33,000 sequences were measured (“e-score”: median about -0.05, highest 2% from about 0.38 on). This is one part of a sample in which the highest values are shown more often than they occur.
Molecular target: T1, SIX1-Q177R homeodomain (human, UniProt Q15475 108-198, Q177R)
T1 sequence: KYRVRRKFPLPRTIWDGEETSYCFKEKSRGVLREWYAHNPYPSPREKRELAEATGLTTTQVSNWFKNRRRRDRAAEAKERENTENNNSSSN
Experiment: universal protein binding microarray; Universal all-10-mer PBM (8x60K, AMADID 030236), 300 nM GST-tagged protein, Alexa Fluor 488 anti-GST; buffer, salt, pH and temperature not stated (as in Berger); high values mean tight binding
Details: protein: ivt; tags: N-terminal GST; dsDNA, one strand shown
How it was run: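 Duplicate protein binding microarrays (universal 'all 10-mer', 8×60K format) were incubated with GST-tagged homeodomains at 300 nM final concentration. Binding was quantified as 8-mer E-scores with the Universal PBM Analysis Suite.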

| Sequence | binding signal |
| --- | --- |
| TCGACACA | 0.188 ± 0.0429 E-score |
| ACACTTCA | 0.313 ± 0.047 E-score |
| GGGAACCC | 0.184 ± 0.0515 E-score |
| CGGTGATC | 0.163 ± 0.0497 E-score |
| GACACCAA | 0.475 ± 0.00758 E-score |
| GGGTCATA | 0.237 ± 0.0329 E-score |
| AACTACAC | 0.445 ± 0.0094 E-score |
| TAACACAA | 0.216 ± 0.0241 E-score |
| ACACGTTA | 0.297 ± 0.0383 E-score |
| CCCCCGCC | 0.228 ± 0.0364 E-score |
| CCCGCACC | 0.197 ± 0.0395 E-score |
| CCACCCTA | 0.174 ± 0.00684 E-score |
| GATCCCCA | 0.267 ± 0.0387 E-score |
| AACCCCGA | 0.232 ± 0.0298 E-score |
| AAACTAGA | 0.163 ± 0.00455 E-score |
| ACTAGGAG | 0.219 ± 0.0299 E-score |
| ACACTCAA | 0.39 ± 0.0152 E-score |
| CTGTGACA | 0.21 ± 0.00229 E-score |
| AGTGCACA | 0.171 ± 0.00742 E-score |
| CTGGTGCA | 0.234 ± 0.0234 E-score |
| CCCCTCCG | 0.2736 ± 0.00272 E-score |
| AGGGTTAC | 0.162 ± 0.0418 E-score |

| Sequence | binding signal |
| --- | --- |
| GTGTTCCA | 0.361 ± 0.00459 E-score |
| GGTGTTCA | 0.4614 ± 0.000559 E-score |
| GAATTACA | 0.22 ± 0.0378 E-score |
| GTGTCATA | 0.458 ± 0.00496 E-score |
| GAAGCACC | 0.238 ± 0.00424 E-score |
| CACCATGA | 0.289 ± 0.0156 E-score |
| CACCGTTA | 0.24 ± 0.0265 E-score |
| GTACTCCA | 0.178 ± 0.0308 E-score |
| AACCACAC | 0.281 ± 0.0163 E-score |
| CGGGACAC | 0.42 ± 0.00537 E-score |
| GTGTCAAA | 0.4527 ± 0.00139 E-score |
| CACCCTGC | 0.293 ± 0.0291 E-score |
| ATACCGGA | 0.178 ± 0.0104 E-score |
| ATGAGACA | 0.159 ± 0.0072 E-score |
| ACCTAGAG | 0.175 ± 0.0492 E-score |
| CCTACCCG | 0.183 ± 0.0228 E-score |
| AATAACAC | 0.426 ± 0.0299 E-score |
| GGAGGGTA | 0.224 ± 0.0107 E-score |
| TACTGACA | 0.22 ± 0.0513 E-score |
| ACAACACG | 0.358 ± 0.0104 E-score |
| ACAAGTGT | 0.344 ± 0.0292 E-score |
| CATGCACC | 0.165 ± 0.0266 E-score |

| Sequence | binding signal |
| --- | --- |
| ATACCGGG | 0.213 ± 0.0219 E-score |
| CACGGAAA | 0.188 ± 0.0559 E-score |
| AGGTGTAT | 0.441 ± 0.0169 E-score |
| GGAGTGCA | 0.17 ± 0.0126 E-score |
| CTGCACCC | 0.209 ± 0.0458 E-score |
| AGGTGCTC | 0.158 ± 0.0126 E-score |
| GCACACGC | 0.256 ± 0.0166 E-score |
| GGAAGACA | 0.155 ± 0.0119 E-score |
| GTGTTAGA | 0.41 ± 0.0163 E-score |
| ACCCCGAC | 0.265 ± 0.018 E-score |
| AACACTGA | 0.35 ± 0.0172 E-score |
| ATACCCTA | 0.312 ± 0.0168 E-score |
| CCCCATGA | 0.151 ± 0.00929 E-score |
| CGTGTTCA | 0.4087 ± 0.0026 E-score |
| CGGGGGTA | 0.315 ± 0.029 E-score |
| CACGCGTA | 0.184 ± 0.0106 E-score |
| ACTAGCAC | 0.194 ± 0.00984 E-score |
| ACTATACG | 0.178 ± 0.015 E-score |
| AACTCCCG | 0.181 ± 0.0506 E-score |
| GAAGGGTA | 0.169 ± 0.0222 E-score |
| ACCACCCT | 0.183 ± 0.0205 E-score |
| ACACGGGC | 0.4237 ± 0.000962 E-score |

| Sequence | binding signal |
| --- | --- |
| ACCCCCTC | 0.324 ± 0.00733 E-score |
| ACCGGACA | 0.245 ± 0.00259 E-score |
| CGGTGCGA | 0.155 ± 0.0742 E-score |
| AGGCTACC | 0.187 ± 0.00757 E-score |
| CTTTGCAC | 0.16 ± 0.0373 E-score |
| CTACACGC | 0.4033 ± 0.000742 E-score |
| CACGAAAG | 0.16 ± 0.0281 E-score |
| ACCCCGGC | 0.262 ± 0.0281 E-score |
| ACCCTCCC | 0.211 ± 0.0163 E-score |
| CGCGTATC | 0.155 ± 0.05 E-score |
| GGTTTACA | 0.16 ± 0.0137 E-score |
| CACCTGCA | 0.213 ± 0.0191 E-score |
| CCCCCTGA | 0.277 ± 0.0278 E-score |
| AGTGTGGG | 0.192 ± 0.0212 E-score |
| CGAACACC | 0.4736 ± 0.00203 E-score |
| ACACTCGG | 0.408 ± 0.0187 E-score |
| GAATAACA | 0.151 ± 0.00831 E-score |
| ACACTATC | 0.342 ± 0.0149 E-score |
| GAACACTC | 0.374 ± 0.0139 E-score |
| ACACTAGT | 0.389 ± 0.00685 E-score |

Source: publication PMC10668032, “Altered binding affinity of SIX1-Q177R correlates with enhanced WNT5A and WNT pathway effector expression in Wilms tumor”
